Experimental data reported in PubChem BioAssay AID1839 (Johns Hopkins Ion Channel Center, 2009).
Screen size: about 2,400 compounds; about 220 (9.2%) were called active. The list comes from a sample in which actives are over-represented; it also holds similar structures and randomly drawn compounds. A number with no mark means an inactive call.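 Rule for the calls: active = signal change above the mean of dofetilide-free buffer controls plus 3 SD, so a positive margin; inactive = the rest.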

test: thallium signal changes without hERG – cell-based, CHO-K1 parental line, FluxOR thallium flux, counter-screen for hERG block protection project, confirmation (AID 1839); conditions: CHO-K1 parental cells, FluxOR thallium flux fluorescence; at 10 µM;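 note: compounds applied alone with no dofetilide to cells lacking hERG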

Compound	signal change vs control minus 3*SD hit threshold (margin above threshold, higher = more increase)
O=C(NC(=S)Nc1nc(-c2ccc(Br)cc2)cs1)c1ccco1	-20.8%
C/C(CC(=O)Nc1ccccn1)=N\NC(=O)C(=O)Nc1cccc(Cl)c1C	-14.9%
C=CCc1cccc(C2Nc3ccccc3C(=O)N2O)c1O (stereo not given)	-26.4%
CC(C)Oc1c(Cl)cc(CNC(C)(C)CO)cc1Cl	-26.9%
CCC1(c2ccc(Cl)cc2)NC(=S)N(c2ccc(C)cc2)N1 (stereo not given)	18.9% (active)
CN(C)/C=C/C(=O)c1ccc(Cl)cc1Cl	-23.8%
COc1ccc(CCNC(=O)CSc2ccc3nnc(CCNC(=O)c4ccccc4)n3n2)cc1OC	-23.3%
CCOC(=O)C1=C(N)Oc2cc(O)ccc2C1c1cccnc1 (stereo not given)	-22.5%
O=c1cc(-c2ccccc2)nc2c(-c3ccccc3)c(C(F)(F)F)[nH]n12	8.1% (active)
O=C1CC(N2CCN(c3ccccc3Cl)CC2)C(=O)N1c1ccc(F)cc1 (stereo not given)	-20.8%
Cc1ccsc1CN(C(=O)c1ccc([N+](=O)[O-])cc1)C1CCS(=O)(=O)C1 (stereo not given)	-32.2%
Cc1cc(C)n(-c2nc3sc4c(c3c(=O)[nH]2)CCCC4)n1	-29.7%
O=C(O)CCSc1ncnc2sc(-c3ccccc3)cc12	-4.3%
Cc1nc(-c2ccccc2)cn(O)c1=O	-14.6%
COc1ccc(/C=C/c2cc(=O)c3cc(Cl)ccc3o2)cc1	-32.9%
C=CCNC(=O)c1ccccc1NC(=O)COc1ccc(OC)cc1	-31.9%
COC(=O)c1sccc1NC(=S)N1CCN(C)CC1	-34.3%
Oc1oc(-c2cccc3ccccc23)nc1/C=N/c1nccs1	-19.4%
CCc1cc2c(=O)n(CCC(C)C)c(=S)[nH]c2s1	26.1% (active)
CCOC(=O)c1sc(NC(=S)NC(=O)c2ccco2)nc1C	-14.4%
O=C1CC(O)(C(F)(F)F)Oc2c1ccc1ccccc21 (stereo not given)	-3%
COC(=O)c1sc(NC(=S)NC(=O)c2ccc(C)cc2)nc1C	-19.1%
Cc1sc2nc(C(C)C)nc(SCC(=O)NCc3ccco3)c2c1C	-12.6%
C/C(=N/NC(=O)c1ccncc1)c1ccc2c(c1)OCO2	-30.7%
CN(C(=O)c1ccc(Cl)c(S(=O)(=O)N2CCOCC2)c1)c1ccccc1C(=O)O	-13.3%
COc1ccc2nc(N3CCCCC3)c(/C=C3\SC(=S)NC3=O)cc2c1	-33%
COC(=O)CC1C(=O)NCCN1C(=S)NC(=O)c1sc2ccccc2c1Cl (stereo not given)	-17.8%

Compound	signal change vs control minus 3*SD hit threshold (margin above threshold, higher = more increase)
CCN(C(=S)NC(=O)c1ccccc1Br)C1CCCCC1	16.2% (active)
Cc1nnc(NC(=O)CN2CCN(Cc3ccc(F)cc3Cl)CC2)s1	-35.7%
O=C(NC(=S)Nc1cc(C(F)(F)F)ccc1Cl)c1ccccc1	-22.9%
Cc1ccc(C)c(NC(=S)NNC(=O)c2csc3c2CCC(C)C3)c1 (stereo not given)	-16.3%
O=C(NC(=S)NCCC1=CCCCC1)c1ccc(Br)o1	-1.2%
COC(=O)c1sc(NC(=S)NC(=O)c2ccccc2F)nc1C	-6.2%
CC1CCC(n2c(=S)[nH]c3ccccc3c2=O)CC1 (stereo not given)	23.6% (active)
O=C(NCCCN1CCCC1=O)c1ccc(OC(F)(F)F)cc1	-32.6%
CCn1ncc(Cl)c1C(=O)NC(=S)Nc1ccccc1Br	-0.1%
CCn1c(SC(C)C(=O)O)nc2sc3c(c2c1=O)CCC3 (stereo not given)	-5.9%
CCOc1ccc(CC(C(N)=O)C(N)=O)cc1	-32.5%
Cc1nnc(SCc2cc(=O)oc3cc(O)ccc23)n1Cc1ccccc1	-27.2%
O=c1c2ccc(Cl)cc2[nH]c(=S)n1CCC1=CCCCC1	4.8% (active)
CCn1c(O)c(N=NC2=NC(=O)CS2)c2cc(C)ccc21	-27.3%
O=c1c(-c2ccc(Cl)cc2)[n+]([O-])c2ccccc2n1O	29.3% (active)
O=C(NC(=S)N1CCc2ccccc21)c1ccc(Br)o1	-18.4%
N#Cc1ccc(-c2nc3cc(Cl)ccc3c(=O)n2O)cc1	-29.9%
C=CCn1c2ccccc2c(=O)c2cc(C#Cc3ccsc3)ccc21	-24.5%
CCOc1cc(N2CCOCC2)c(OCC)cc1NC(=O)Cn1nc(C)c([N+](=O)[O-])c1C	-22.7%
CC(NC(=O)c1ccc(Br)cc1)c1ccc2c(c1)CCCC2 (stereo not given)	2.4% (active)
O=C(NC(=S)N1CCc2ccccc21)c1ccccc1Cl	9% (active)
CCCCOC(=O)c1ccc(NC(=S)NC(=O)c2c(Br)c(C)nn2C)cc1	6.3% (active)
COc1cc(NC(=O)CSc2ncnc3sc4c(c23)CCC(C)C4)c(C(=O)O)cc1OC (stereo not given)	29.8% (active)
CC(C)NC(=S)N/N=C/c1ccc(C(C)(C)C)cc1	-20.4%
COCCNC(=O)C1CCN(S(=O)(=O)N2CCC3(CC2)OCCO3)CC1	-40.3%
CCc1ccc(OCC(=O)Nc2ncn[nH]2)cc1	-35.2%
C=CCN(CC=C)C(=S)NC(=O)c1ccc(OC)cc1	-14.4%

Compound	signal change vs control minus 3*SD hit threshold (margin above threshold, higher = more increase)
CC[C@@H](C(=O)[C@@H](C)[C@@H](O)[C@H](C)CCc1ccc(C)c(O)c1C(=O)O)[C@H]1O[C@](CC)([C@H]2CC[C@](O)(CC)[C@H](C)O2)C[C@@H]1C	58.8% (active)
CCOC(=S)NC(=O)c1sc2ccccc2c1Cl	3% (active)
CC(=O)c1c(NC(=O)c2ccccc2)[nH]c(-c2ccccc2)nc1=S	-26.3%
Cc1snnc1C(=O)NC(=S)Nc1ccccc1	5.3% (active)
O=C(NC(=S)N1CCCc2ccccc21)c1ccccc1	-30.8%
O=c1c2ccc(Cl)cc2nc(-c2ccc([N+](=O)[O-])cc2)n1O	-15.4%
COc1ccc(N2CCN(C(=S)NC(=O)c3cccs3)CC2)c([N+](=O)[O-])c1	-27.4%
Cn1cc(/C=C2\SC(=O)NC2=S)c2ccccc21	-27.6%
COc1ccccc1CNC(=O)COC(=O)c1ccccn1	-28.9%
CC(Oc1ccc(Cl)cc1Cl)C(=O)NC(=S)N1CCc2ccccc21 (stereo not given)	-7.9%
COc1ccccc1/C=C1\SC(=S)N(NS(=O)(=O)c2ccc(C)cc2)C1=O	-41.8%
Cc1c(C)c2ccc(OCC(=O)N[C@@H](Cc3ccccc3)C(=O)O)cc2oc1=O	-15.2%
CCOP(=O)(OCC)C(NC(=O)c1ccc(OC)c(OC)c1)c1ccccc1 (stereo not given)	-21.4%
C/C(Nc1cccc(F)c1)=C(/C#N)C(N)=O	-24.1%
CSC(=S)N/N=C/c1ccccc1	18.1% (active)
CC(C)Sc1nc2ccccc2n2cnnc12	-29.7%
CCCOc1ccc(-c2c(=O)n(O)c3ccccc3[n+]2[O-])cc1	29.7% (active)
COc1nnc(-c2ccc(C)c(S(=O)(=O)NC(C)(C)CO)c2)c2ccccc12	-25.8%
Cc1ccc(/C=N/NC(=O)c2cc(-c3ccncc3)nc3ccccc23)o1	-58.7%
COc1cccc2sc(Nc3nnc(-c4cccs4)o3)nc12	14.3% (active)
Cc1c(C(=O)N/N=C/c2ccccn2)nnn1-c1nonc1N	-22.2%
CCOC(=O)C1CCCN(C(=O)CN2C(=O)c3ccccc3C2=O)C1 (stereo not given)	-35.1%
CCN(Cc1ccccc1)C(=S)NC(=O)c1ccccc1Br	27% (active)
S=c1[nH]c(-c2ccccc2)cn1/N=C/c1cccc2ccccc12	-17.6%
CC(C)(C)NC(=O)C(=O)NNC(=O)c1cccc(Br)c1	-6.8%
CC(NC(=O)CCNC(=O)c1ccco1)c1ccc(F)cc1 (stereo not given)	-35.2%
Cc1cccc(C)c1NC(=O)Cn1cnc2c(=O)n(C)c(=O)n(C)c21	-26.9%

Compound	signal change vs control minus 3*SD hit threshold (margin above threshold, higher = more increase)
COc1ccc(C(=O)CC(=O)C(=O)Nc2ccc(C)c(C)c2)cc1	-27.5%
CCCSC(=S)c1c(C)[nH]n(-c2ccccc2)c1=O	-12.5%
CCOC(=O)c1c(NC(=S)NC)sc2c1CCCC2	-11%
O=C1NCCN1Cc1ccccc1F	-30.6%
O=C(NC(=S)Nc1ccc(N2CCOCC2)c(Cl)c1)c1sc2ccccc2c1Cl	-3.9%
CC(=O)c1c(N2CCCC2)[nH]c(-c2ccccc2)nc1=S	-21.2%
CCCCCOc1ccc(C2C(C(C)=O)=C(C)Nc3ncnn32)cc1OC (stereo not given)	-35.5%
O=c1c2cc(Br)ccc2nc(-c2ccccc2)n1O	5.2% (active)
O=C(NNC(=O)c1ccc(Cl)cc1Cl)c1cnccn1	-29%
O=C(Cn1nc(-c2ccccc2)c2ccccc2c1=O)Nc1ccc(O)cc1	-37.1%
CCn1c(SCC(N)=O)nc2sc3c(c2c1=O)CCCC3	-14.4%
Cc1ccc(SCc2ccc(C(=O)N3CCCC3)cc2)cc1	-17%
COCCn1nnnc1C(c1ccc(C(F)(F)F)cc1)N1CCOCC1 (stereo not given)	-34%
Cc1cccc(N=Cc2cc(Br)cc(Cl)c2O)c1	3.2% (active)
COc1ccc(OC)c(NC(=O)C(=O)NNC(=O)c2cccs2)c1	-26.1%
COc1ccc(C(=O)N(CN2CCCC2=O)c2ccc(C)cc2)cc1	-4.3%
CCCn1c(SCN2C(=O)c3ccccc3C2=O)nc2cc(Cl)ccc2c1=O	-10.9%
CC1(C)CC(NC(=O)c2ccc(Cl)cc2Cl)CC(C)(C)N1	-35.9%
O=[N+]([O-])c1cccnc1Sc1n[nH]c(-c2ccc(Cl)cc2)n1	-19.6%
Cc1cccc(/C=N/NC(=O)c2cc(Br)ccc2O)n1	-26.5%
O=[N+]([O-])c1cccc(/C=C/c2nc(C=Nc3ccccc3)c(O)o2)c1	-34.1%
Cc1ccc2nc(NC(=S)NC(=O)c3cccs3)sc2c1	-3.1%
CCOc1ccc(/C=C2/SC(=O)NC2=S)cc1	39% (active)
CCSc1nnc(NC(=O)Cn2cnc3c2c(=O)n(C)c(=O)n3C)s1	-29.2%
